The source made the active and inactive calls.

Assay [1] in a line: small molecules captured by biotinylated probe aFSTL3 – biochemical, small-molecule microarray, fluorescence 635/667, stem cell growth factor project, primary screen (AID 1064).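 Also: measures binding of the biotinylated anti-FSTL3 antibody to printed compounds.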 The conditions noted are these: higher = more signal.
Assay [2] is described as follows: binders from COS7 lysate, DM2A8 probe, primary screen, torsin A project, cell lysate, small-molecule microarray, fluorescence 635/667 (AID 1065). The conditions noted are these: higher = more signal, COS7 lysate expressing mutant human TOR1A.
Assay [3] is described as follows: small molecules captured by biotinylated probe aFGF2 – biochemical, small-molecule microarray, fluorescence 635/667, stem cell growth factor project, primary screen (AID 1067).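 Also: measures binding of biotinylated aFGF2 protein to printed compounds on slides; z-score merges feature fluorescence and signal-to-noise across triplicate slides.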 The conditions noted are these: higher = more signal.
Assay [4] is described as follows: small molecules captured by biotinylated probe aFGF10 – biochemical, small-molecule microarray, fluorescence 635/667, stem cell growth factor project, primary screen (AID 1071).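 Also: score merges 667 nm spot intensity and signal to noise from triplicate slides.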 The conditions noted are these: higher = more signal.
In assay [5] the target is Neurogenic locus notch homolog protein 2 (Homo sapiens) (UniProt Q04721). The experiment in a line: small molecules binding Notch2 protein – biochemical, small-molecule microarray, 635 nm fluorescence, stem cell growth factors, primary screen (AID 1073). As to conditions: higher = more signal.
Assay [6] deals with Pro-neuregulin-1, membrane-bound isoform (Homo sapiens) (UniProt Q02297). The experiment in a line: small molecules binding neuregulin-1 protein – biochemical, small-molecule microarray, fluorescence 635/667, psychiatric disease protein project, primary screen (AID 1075).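 Also: score combines 667 nm spot fluorescence with signal to noise.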 The conditions noted are these: NRG1 binding, 635 nm fluorescence, higher = more signal.
The test system of assay [7] is Neuregulin-1 EGF-like domain. The experiment in a line: small molecules binding NRG1 EGF domain – biochemical, small-molecule microarray, 635 nm fluorescence, primary screen (AID 1081).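 Also: binding of the protein to compounds printed on small-molecule microarray slides.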 As to conditions: higher = more signal.
Assay [8] in a line: FRG1 expression reporter modulators in myotubes – cell-based, C2C12 myotubes, firefly/Renilla luciferase, luminescence, FRG1 inhibition for FSHD, primary screen (AID 1084). The conditions noted are these: FRG1 promoter luciferase, higher = more signal, called active from +8 up or from −8 down.
Assay [9] is described as follows: small molecules captured by biotinylated probe aFST – biochemical, small-molecule microarray, fluorescence 635/667, stem cell growth factor project, primary screen (AID 1086).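 Also: score merges 667 nm fluorescence with signal-to-noise of each printed compound spot.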 The conditions noted are these: higher = more signal.
Assay [10] in a line: binders of probe aHhip on microarray, primary screen, stem cell growth factor project, biochemical, small-molecule microarray, fluorescence 635/667 (AID 1087).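 Also: score merges spot fluorescence at 667nm with spot signal to noise ratio.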 The conditions noted are these: higher = more signal.
Assay [11] relates to PRMT1 (protein arginine N-methyltransferase 1). The experiment in a line: small molecules binding arginine methyltransferase PRMT1 – biochemical, small-molecule microarray, 635 nm fluorescence, primary screen (AID 1088).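 Also: binding of Prmt1 protein to compounds spotted on small-molecule microarray slides.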 The conditions noted are these: higher = more signal.
Assay [12] can be described thus: growth effects on S. cerevisiae YJM789 – YJM789 clinical isolate, OD600, 24 h, basal, primary screen (AID 1089).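 Also: growth of clinical yeast isolate S. cerevisiae YJM 789 seeded 1000 cells per well; test concentration not given here.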 As to conditions: higher = more signal, called active from +8 up or from −8 down.
Assay [13] in a line: S. pombe growth modifiers, basal conditions – strain 972, OD600, 24 h, no modulator, primary screen (AID 1090).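 Also: basal condition with compound alone and no growth modifier present; test concentration not given here.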 As to conditions: S. pombe 972 growth, higher = more signal, called active from +8 up or from −8 down.
Assay [14] in a line: budding yeast growth modifiers under rapamycin – strain BY4716, OD600, 96 h, primary screen (AID 1091). Also: test concentration not given here. The conditions noted are these: S. cerevisiae BY4716 + rapamycin, higher = more signal, called active from +8 up or from −8 down.
For assay [15], the target named is Torsin-1A-interacting protein 2 (Homo sapiens) (UniProt Q8NFQ8). The experiment in a line: small molecules binding lysate-expressed LULL1 – cell lysate, human LULL1 lysate, 635/667 nm fluorescence, primary screen (AID 1092).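 Also: score merges per-feature 667 nm fluorescence with signal-to-noise.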 The conditions noted are these: small-molecule microarray, hLULL1 lysate binding, 635 nm fluorescence; higher = more signal.
Assay [16] is described as follows: optical density change of DRC41 E. coli – strain DRC41, OD650, 24 h, E. coli filamentation project, primary screen (AID 1093).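 Also: MC1000 strain lacking acrAB efflux and sulA so SOS filamentation is blocked; test concentration not given here.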 The conditions noted are these: E. coli DRC41 growth, higher = more signal, called active from +8 up or from −8 down.
Assay [17] in a line: probe aLefty2 binding to arrayed compounds – biochemical, biotinylated probe, 635/667 nm fluorescence, primary screen (AID 1094).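 Also: score merges spot fluorescence near 667 nm with spot signal-to-noise ratio.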 The conditions noted are these: small-molecule microarray, higher = more signal.
The subject of assay [18] is Noggin (protein binding on small-molecule microarray). The experiment in a line: small molecules binding Noggin protein – biochemical, 635/667 nm fluorescence, primary screen (AID 1095).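 Also: score merges 667 nm feature fluorescence with signal to noise over triplicate slides.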 The conditions noted are these: 635 nm fluorescence, higher = more signal.
Assay [19] addresses Neurogenic locus notch homolog protein 3 (Homo sapiens) (UniProt Q9UM47). The experiment in a line: small molecules binding NOTCH3 protein – biochemical, 635/667 nm fluorescence, primary screen (AID 1096). As to conditions: small-molecule microarray, 635 nm fluorescence, higher = more signal.
The nature of assay [20]: probe aEGFR binding to arrayed compounds – biochemical, biotinylated probe, 635/667 nm fluorescence, primary screen (AID 1097).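 Also: probe is a biotinylated anti-EGFR antibody binding compounds printed on slides; score combines fluorescence near 667 nm and signal to noise of each spot.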 The conditions noted are these: small-molecule microarray, higher = more signal.

Torsin-1A-interacting protein 2 (Homo sapiens), sequence (Q8NFQ8 whole entry, looked up): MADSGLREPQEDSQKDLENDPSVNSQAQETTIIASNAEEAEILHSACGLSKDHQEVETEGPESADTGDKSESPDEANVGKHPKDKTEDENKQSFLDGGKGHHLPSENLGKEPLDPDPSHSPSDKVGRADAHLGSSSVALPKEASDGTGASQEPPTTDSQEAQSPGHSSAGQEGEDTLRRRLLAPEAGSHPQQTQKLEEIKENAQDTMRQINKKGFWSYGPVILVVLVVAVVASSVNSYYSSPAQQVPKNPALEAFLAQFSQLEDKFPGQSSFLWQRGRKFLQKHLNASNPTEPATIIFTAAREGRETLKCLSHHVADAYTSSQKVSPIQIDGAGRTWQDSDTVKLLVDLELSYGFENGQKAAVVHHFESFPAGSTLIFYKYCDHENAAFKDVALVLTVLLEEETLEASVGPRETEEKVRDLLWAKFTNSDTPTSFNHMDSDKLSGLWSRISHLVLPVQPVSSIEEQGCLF
Pro-neuregulin-1, membrane-bound isoform (Homo sapiens), sequence (Q02297 whole entry, looked up, the tested form may be a part, canonical isoform): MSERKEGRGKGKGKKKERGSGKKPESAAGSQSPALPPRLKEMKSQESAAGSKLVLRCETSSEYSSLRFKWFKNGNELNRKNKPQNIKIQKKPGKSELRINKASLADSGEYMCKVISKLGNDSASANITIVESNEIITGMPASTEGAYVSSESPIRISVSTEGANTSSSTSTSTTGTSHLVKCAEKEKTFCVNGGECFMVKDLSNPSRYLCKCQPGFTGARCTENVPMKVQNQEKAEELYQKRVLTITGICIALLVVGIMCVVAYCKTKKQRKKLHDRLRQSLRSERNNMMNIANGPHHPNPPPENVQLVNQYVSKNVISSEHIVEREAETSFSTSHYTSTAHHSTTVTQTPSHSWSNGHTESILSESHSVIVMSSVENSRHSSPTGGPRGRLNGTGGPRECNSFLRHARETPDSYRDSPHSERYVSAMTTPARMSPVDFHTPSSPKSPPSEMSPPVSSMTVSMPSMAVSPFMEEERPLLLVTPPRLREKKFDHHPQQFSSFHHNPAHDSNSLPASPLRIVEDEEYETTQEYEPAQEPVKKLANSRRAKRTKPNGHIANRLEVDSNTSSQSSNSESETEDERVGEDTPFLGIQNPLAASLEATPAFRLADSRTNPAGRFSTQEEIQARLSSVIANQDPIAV
Neurogenic locus notch homolog protein 2 (Homo sapiens), sequence (Q04721 whole entry, looked up, canonical isoform): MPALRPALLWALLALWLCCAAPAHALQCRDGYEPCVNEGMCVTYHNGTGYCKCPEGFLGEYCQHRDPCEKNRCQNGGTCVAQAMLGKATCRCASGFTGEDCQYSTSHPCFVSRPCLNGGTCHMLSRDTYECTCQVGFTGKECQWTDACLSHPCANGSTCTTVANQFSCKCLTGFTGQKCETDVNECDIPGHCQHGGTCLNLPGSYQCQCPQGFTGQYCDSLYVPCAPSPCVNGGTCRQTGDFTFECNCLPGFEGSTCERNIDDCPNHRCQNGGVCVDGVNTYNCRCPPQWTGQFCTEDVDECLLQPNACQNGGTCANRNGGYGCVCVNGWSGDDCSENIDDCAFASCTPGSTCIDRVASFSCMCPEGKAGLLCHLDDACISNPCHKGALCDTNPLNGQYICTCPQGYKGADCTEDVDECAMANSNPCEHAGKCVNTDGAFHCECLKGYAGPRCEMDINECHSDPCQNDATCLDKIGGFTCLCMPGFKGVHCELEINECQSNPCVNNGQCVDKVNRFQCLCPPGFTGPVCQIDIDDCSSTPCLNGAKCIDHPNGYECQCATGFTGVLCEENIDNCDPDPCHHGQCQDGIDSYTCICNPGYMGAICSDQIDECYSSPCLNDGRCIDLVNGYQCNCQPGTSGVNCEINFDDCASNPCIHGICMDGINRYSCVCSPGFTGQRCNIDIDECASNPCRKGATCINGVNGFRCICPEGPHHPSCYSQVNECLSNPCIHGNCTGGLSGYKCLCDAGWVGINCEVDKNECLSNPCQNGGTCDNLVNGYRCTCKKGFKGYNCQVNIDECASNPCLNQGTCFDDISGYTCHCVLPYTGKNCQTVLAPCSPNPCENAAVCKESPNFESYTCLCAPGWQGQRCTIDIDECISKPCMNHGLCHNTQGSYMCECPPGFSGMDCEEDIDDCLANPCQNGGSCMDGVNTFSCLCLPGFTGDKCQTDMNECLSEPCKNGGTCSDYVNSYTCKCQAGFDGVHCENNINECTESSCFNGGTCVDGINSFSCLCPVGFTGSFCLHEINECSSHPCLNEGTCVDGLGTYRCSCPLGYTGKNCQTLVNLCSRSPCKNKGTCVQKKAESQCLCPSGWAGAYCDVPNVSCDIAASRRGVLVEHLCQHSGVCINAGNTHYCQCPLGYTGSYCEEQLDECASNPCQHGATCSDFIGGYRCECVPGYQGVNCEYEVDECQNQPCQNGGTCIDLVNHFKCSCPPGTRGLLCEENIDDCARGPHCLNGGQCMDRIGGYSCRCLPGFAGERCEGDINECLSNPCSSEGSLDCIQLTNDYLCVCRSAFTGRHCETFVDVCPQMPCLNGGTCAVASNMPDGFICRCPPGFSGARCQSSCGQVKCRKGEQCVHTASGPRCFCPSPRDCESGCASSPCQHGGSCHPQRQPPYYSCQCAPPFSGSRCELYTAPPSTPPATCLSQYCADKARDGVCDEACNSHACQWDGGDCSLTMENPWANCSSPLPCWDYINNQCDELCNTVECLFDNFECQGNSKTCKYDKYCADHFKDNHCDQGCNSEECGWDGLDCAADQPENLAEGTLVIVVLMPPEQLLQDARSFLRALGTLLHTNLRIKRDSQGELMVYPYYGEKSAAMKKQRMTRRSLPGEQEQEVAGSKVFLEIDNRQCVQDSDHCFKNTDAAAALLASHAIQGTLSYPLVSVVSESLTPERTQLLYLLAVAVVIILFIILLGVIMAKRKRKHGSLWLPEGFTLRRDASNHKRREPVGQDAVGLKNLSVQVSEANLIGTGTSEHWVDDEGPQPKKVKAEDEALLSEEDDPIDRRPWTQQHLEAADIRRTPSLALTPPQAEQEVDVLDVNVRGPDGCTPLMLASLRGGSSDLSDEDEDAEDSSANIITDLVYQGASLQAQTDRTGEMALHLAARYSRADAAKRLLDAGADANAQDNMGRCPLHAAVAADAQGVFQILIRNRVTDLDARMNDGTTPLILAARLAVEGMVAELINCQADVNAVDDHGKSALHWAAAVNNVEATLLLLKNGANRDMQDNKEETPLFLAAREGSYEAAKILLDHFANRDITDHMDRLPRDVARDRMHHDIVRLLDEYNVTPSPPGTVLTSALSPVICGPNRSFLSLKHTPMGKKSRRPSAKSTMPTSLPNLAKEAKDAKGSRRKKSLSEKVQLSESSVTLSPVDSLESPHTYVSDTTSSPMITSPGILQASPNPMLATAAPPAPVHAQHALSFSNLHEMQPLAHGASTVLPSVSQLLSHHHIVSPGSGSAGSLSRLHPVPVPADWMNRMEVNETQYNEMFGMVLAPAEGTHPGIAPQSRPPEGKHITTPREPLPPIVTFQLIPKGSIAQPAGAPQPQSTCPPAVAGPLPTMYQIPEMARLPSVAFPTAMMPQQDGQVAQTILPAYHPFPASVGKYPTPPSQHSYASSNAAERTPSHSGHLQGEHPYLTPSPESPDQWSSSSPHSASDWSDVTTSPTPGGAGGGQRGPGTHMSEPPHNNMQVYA

For the molecule `Cc1ccc(F)cc1S(=O)(=O)N[C@@H]1CCN(Cc2ccc(OC(C)C)cc2)C1`, the composite z-score in assay [1] was -0.0929; in assay [2], 0.571; in assay [3], -0.115; in assay [4], -0.209; in [5], -0.863; in assay [6] it was -0.136. Also, the composite z-score is 0.288 in assay [7]; -0.192 in [9]; -0.257 in assay [10]; -0.43 in assay [11]; -0.526 in assay [15]; -0.218 in assay [17]. In addition, the composite z-score is 0.313 in [18], -0.877 in assay [19] and -0.273 in [20]. Also, the z-score was -1.22 (inactive) in assay [8]; -1.01 (inactive) in assay [12]; -14.4 (active) in assay [13]; -0.839 (inactive) in [14]; -19.6 (active) in assay [16].

As for `[N-]=[N+]=Nc1ccccc1C[C@]1(C(=O)NCc2ccccc2)N=C(c2ccc(OCCCO)cc2)O[C@H]1c1ccccc1`, the composite z-score in [1] was found to be 0.0843; in assay [2], 0.984; in assay [3] it was 0.0898; in [4], 0.584; in [5], 1.61; in [6], 1.86. Moreover, the composite z-score in [7] worked out at 1.2; in [9], 1.22; in assay [10] it was 0.0515; in assay [11], 1.56; in assay [15] it was 3.34; in assay [17], 0.206. For the same molecule, the values for the composite z-score in assay [18], in assay [19] and in assay [20] were 0.383, 1.12 and 0.048, respectively. Also, the z-score in assay [8] is -2.1 (inactive); in [12] it was -0.623 (inactive); in [13], 0.69 (inactive); in [14], 17.8 (active); in assay [16] it was 0.7 (inactive).

As to `C=CCN1C(=O)[C@@]2(O[C@@H](CCn3cc([C@H](O)c4ccccc4)nn3)[C@H]([Si](C)(C)c3ccc(OC)cc3)[C@H]2C)c2ccccc21`, the composite z-score is -0.0119 in assay [1]; 0.395 in [2]; -0.036 in assay [3]; 0.386 in assay [4]; 0.501 in [5]; 1.31 in assay [6]. For the same molecule, the composite z-score in assay [7] was 1.01; in assay [9] it was 0.728; in assay [10], -0.289; in assay [11] it was 1.55; in assay [15], 1.02; in assay [17], -0.0507. In addition, the composite z-score in [18] is 0.442; in [19], 1.16; in assay [20] it was -0.094. Moreover, the z-score in assay [8] is -1.45 (inactive); in assay [12], -0.78 (inactive); in assay [13] it was -0.0638 (inactive); in assay [14], 0.307 (inactive); in assay [16], 1.1 (inactive).

In the case of `C=C1C2CC3C(=C4C(CO[C@@H]4[C@H]4CCCN4S(=O)(=O)c4ccccc4[N+](=O)[O-])C4C(=O)N(C)C(=O)C34)CC2C(=O)N1C` (stereo not given in full), the composite z-score in [1] was -0.431; in assay [2], 0.315; in assay [3], -0.125; in assay [4], 0.36; in assay [5], 0.574; in [6], 1.12. Further, the composite z-score in assay [7] was 0.0641; in [9], 0.174; in assay [10], 0.0024; in assay [11], 0.627; in assay [15], 0.303; in assay [17] it was -0.139. For the same molecule, the composite z-score in assay [18] stood at 0.082; in assay [19], 0.22; in assay [20], 0.106. Also, the z-score is 0.581 (inactive) in [8]; -0.0815 (inactive) in assay [12]; -4.92 (inactive) in [13]; -0.824 (inactive) in [14]; -0.509 (inactive) in [16].

Regarding `CCOc1cc(C(O)C2C=CC3C(=O)N(C4CCCCC4)C(=O)C3N2Nc2ccc(OC)cc2)ccc1O` (stereo not given), the composite z-score amounted to 0.26 in assay [1]; 0.456 in assay [2]; 0.0465 in assay [3]; 0.339 in [4]; 1.64 in assay [5]; 1.72 in assay [6]. Moreover, the composite z-score in assay [7] was 1.28; in [9], 0.775; in [10], -0.132; in [11] it was 1.17; in [15] it was 3.21; in assay [17], 0.0252. The composite z-score in [18] amounted to 0.163; in assay [19] it was 1.05; in assay [20], 0.0295. The z-score in [8] is 1.79 (inactive); in assay [12], -0.344 (inactive); in [13] it was -0.118 (inactive); in assay [14], -0.129 (inactive); in assay [16] it was -0.0874 (inactive).

(Values after PubChem BioAssay.)
